# Measurements published in PubChem BioAssay.
# Where “and” joins values, the source holds several entries; their conditions need not be identical. Identical values can stand only once. Calls of active or inactive are those of the source.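 The calls were made as follows, unless noted: active = compounds whose cell count with miR-34 switched on is under 0.7 times the count with it off; inactive = the rest.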
# Key:
# [1] = sensitizers of A549 cells to miR-34 induction, primary screen, imaging, A549 dox-inducible miR-34, nuclei and caspase counts (AID 1347080); conditions: A549 miR-34 inducible, Hoechst nuclei count, 48 h
# [2] = phospholipid biosynthesis inhibitors in animal cells, primary screen, cell-based, LOPAC library, screen 4 (AID 1347384; call rule not given here); conditions: phospholipid biosynthesis inhibition screen, at 10 µM
# [3] = target: NAD(+) hydrolase SARM1 (Homo sapiens) (UniProt Q6SZW1); assay: SARM1 TIR NADase inhibitors, cell lysate, NAD-Glo luminescence (AID 1508614;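 active = compound whose remaining NAD level is above about 45 nM, limit read from the data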;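 also: higher remaining NAD means stronger inhibition of SARM1 NADase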); conditions: SAM-TIR HEK293T lysate NADase, at 1 µM, stronger effect = higher value
# Sequence of NAD(+) hydrolase SARM1 (Homo sapiens) (Q6SZW1 whole entry, looked up, the tested form may be a part): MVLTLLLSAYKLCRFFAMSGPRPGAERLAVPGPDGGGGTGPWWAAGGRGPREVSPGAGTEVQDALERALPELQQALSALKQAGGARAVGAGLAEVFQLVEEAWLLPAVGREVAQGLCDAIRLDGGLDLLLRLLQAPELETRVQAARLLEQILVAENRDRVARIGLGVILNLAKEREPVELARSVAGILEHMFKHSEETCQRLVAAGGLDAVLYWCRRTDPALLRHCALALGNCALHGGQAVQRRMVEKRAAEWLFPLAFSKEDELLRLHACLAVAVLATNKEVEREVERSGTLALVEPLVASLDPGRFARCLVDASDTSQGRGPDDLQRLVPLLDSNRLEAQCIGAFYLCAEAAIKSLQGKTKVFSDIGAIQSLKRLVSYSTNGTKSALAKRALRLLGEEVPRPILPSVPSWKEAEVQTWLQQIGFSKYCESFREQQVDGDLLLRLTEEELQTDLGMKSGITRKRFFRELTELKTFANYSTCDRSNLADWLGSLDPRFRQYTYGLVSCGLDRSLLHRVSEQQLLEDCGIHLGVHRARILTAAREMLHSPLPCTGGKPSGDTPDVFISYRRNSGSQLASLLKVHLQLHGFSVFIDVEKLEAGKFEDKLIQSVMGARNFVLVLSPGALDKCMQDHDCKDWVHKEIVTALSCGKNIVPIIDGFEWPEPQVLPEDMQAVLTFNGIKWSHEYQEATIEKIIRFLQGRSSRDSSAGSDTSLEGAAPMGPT
# [4] = target: Mitogen-activated protein kinase 7 (Homo sapiens) (UniProt Q13164); assay: ERK5 transactivation activators in reporter cells, primary screen, cell-based, HTS (AID 1508626;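 active = luciferase signal above three times the same-plate solvent-only control wells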;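 also: luciferase driven by Gal4-ERK5 fusion binding five Gal4 sites before minimal TATA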); conditions: HeLa Gal4-ERK5 transactivation, 18 h, at 5 µM, stronger effect = higher value
# Sequence of Mitogen-activated protein kinase 7 (Homo sapiens) (Q13164 whole entry, looked up, the tested form may be a part): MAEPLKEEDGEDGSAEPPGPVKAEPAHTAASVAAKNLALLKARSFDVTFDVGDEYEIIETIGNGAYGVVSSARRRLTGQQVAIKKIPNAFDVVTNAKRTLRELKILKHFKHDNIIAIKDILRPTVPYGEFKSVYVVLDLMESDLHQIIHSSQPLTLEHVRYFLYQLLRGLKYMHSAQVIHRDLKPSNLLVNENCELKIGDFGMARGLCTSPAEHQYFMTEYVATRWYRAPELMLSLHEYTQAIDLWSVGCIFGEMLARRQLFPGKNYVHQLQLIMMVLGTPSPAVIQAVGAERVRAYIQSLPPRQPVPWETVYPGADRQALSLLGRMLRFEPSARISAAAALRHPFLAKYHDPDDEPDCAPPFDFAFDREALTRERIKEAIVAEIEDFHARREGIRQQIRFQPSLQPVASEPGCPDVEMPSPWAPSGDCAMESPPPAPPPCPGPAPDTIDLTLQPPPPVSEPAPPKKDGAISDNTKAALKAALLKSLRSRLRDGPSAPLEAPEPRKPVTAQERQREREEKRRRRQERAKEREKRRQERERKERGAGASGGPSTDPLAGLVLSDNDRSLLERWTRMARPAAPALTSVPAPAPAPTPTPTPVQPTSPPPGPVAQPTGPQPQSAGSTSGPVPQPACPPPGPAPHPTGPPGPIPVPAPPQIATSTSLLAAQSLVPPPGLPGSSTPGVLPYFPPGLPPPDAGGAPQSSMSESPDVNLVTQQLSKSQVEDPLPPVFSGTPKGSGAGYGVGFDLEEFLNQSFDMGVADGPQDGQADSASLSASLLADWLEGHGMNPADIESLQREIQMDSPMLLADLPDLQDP
# [5] = viability rescue of complex I mutant cybrids, primary screen, cell-based, galactose medium, ATP luminescence (AID 1645843;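 active = z-score of at least 1.8 in each of two replicates, scored against plate mean and spread of sample wells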;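 also: positive z means more ATP and so rescue of galactose-driven cybrid death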); conditions: complex I mutant cybrid cells, 72 h, stronger effect = higher value
# [6] = survival rescue of mitochondrial mutant cells in low glucose, primary screen, MELAS cybrids, Rieske KO mouse fibroblasts, CellTiter-Glo (AID 1508586;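 active = mean z-score across replicates of 1.96 or higher in either the MELAS or the Rieske mutant cell line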;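 also: z relative to plate mean and SD of compound and empty wells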)
# [7] = LFS_MB_P medulloblastoma growth inhibition, cell-based, chromothripsis tumors, cisplatin or BGB combos (AID 1671449; in the data active = inhibition above about 80%;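 also: cells exposed for 96 hours; 0% = vehicle DMSO and 100% = killing by high DMSO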); conditions: LFS_MB_P medulloblastoma cells
# [8] = HDN33 neuroblastoma growth inhibition, cell-based, chromothripsis tumors, cisplatin or BGB combos (AID 1671450; in the data active = inhibition above about 80%;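 also: cells exposed to compound for four days; 0% = vehicle DMSO and 100% = cell killing by high DMSO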); conditions: HDN33 neuroblastoma cells, stronger effect = higher value
# [9] = ICB984 medulloblastoma cell growth inhibition, synergistic combos for chromothripsis tumors, cisplatin or BGB combos (AID 1671451; call rule not given here;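 also: cells exposed for 96 hours before readout; 0% = vehicle DMSO and 100% = killing by high DMSO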); conditions: ICB984 medulloblastoma cells, drug combinations, stronger effect = higher value
# [10] = LFS_MB_1R medulloblastoma cell growth inhibition, synergistic combos for chromothripsis tumors, cisplatin or BGB combos (AID 1671452; in the data active = inhibition above about 80%;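 also: cells exposed for 96 hours before readout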); conditions: LFS_MB_1R medulloblastoma cells, stronger effect = higher value
# [11] = HTB85 osteosarcoma cell growth inhibition, synergistic combos for chromothripsis tumors, BGB or cisplatin IC20 combos (AID 1671453; in the data active = inhibition above about 80%;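 also: cells exposed for 96 hours before readout; 0% = vehicle DMSO and 100% = high DMSO killing control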); conditions: HTB85 osteosarcoma cells, drug combinations, stronger effect = higher value
# [12] = CRL2098 osteosarcoma cell growth inhibition, synergistic combos for chromothripsis tumors, BGB or cisplatin IC20 combos (AID 1671454; in the data active = inhibition above about 80%;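 also: cells exposed for 96 h before readout; 0% = vehicle DMSO and 100% = killing by high DMSO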); conditions: CRL2098 osteosarcoma cells, drug combinations, stronger effect = higher value
# [13] = HD-MB03 medulloblastoma cell growth inhibition, synergistic combos for chromothripsis tumors, BGB or cisplatin IC20 combos (AID 1671455; in the data active = inhibition above about 83%;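 also: 0% = vehicle DMSO and 100% = high DMSO as cytotoxic control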); conditions: HD-MB03 medulloblastoma cells, stronger effect = higher value
# [14] = stronger effect = lower value, cell number ratio, induced over uninduced
# [15] = measured here: relative caspase fold change +Dox/-Dox
# [16] = measured here: total cells with miR-34 induction, stronger effect = lower value
# [17] = measured here: total cells without miR-34 induction
# [18] = MELAS cybrid survival, CellTiter-Glo 48 h, stronger effect = higher value
# [19] = Rieske KO mouse fibroblast survival, CellTiter-Glo 72 h
# [20] = measured here: combination with BGB IC40, at 0.05 µM
smiles,measurement,setting,value
C[n+]1cc2c3c(ccc2c2ccc4cc5c(cc4c21)OCO5)OCO3,fold change,[1]; [14],0.823 (inactive) and 1.84 (inactive) and 1.11 (inactive)
same,fold change,[1]; [15],0.926 and 0.714 and 1.64
same,cell count,[1]; [16],552 and 933 and 1830
same,cell count,[1]; [17],672 and 507 and 1640
same,outcome,[2],inactive
same,remaining NAD,[3],10 nM (inactive)
same,luciferase signal,[4],84 AU (inactive)
same,z-score,[5],-1.38 (inactive)
Cc1ccccc1OCC(O)CO (centres undefined),fold change,[1]; [14],0.91 (inactive) and 0.921 (inactive)
same,fold change,[1]; [15],0.936 and 3.64
same,cell count,[1]; [16],8610 and 11300
same,cell count,[1]; [17],9470 and 12300
same,z-score,[6]; [18],-0.331 (inactive)
same,z-score,[6]; [19],-0.218
same,remaining NAD,[3],10 nM (inactive)
same,luciferase signal,[4],44 AU (inactive)
CCN1CCC[C@H]1CNC(=O)c1cc(S(N)(=O)=O)ccc1OC,fold change,[1]; [14],1.01 (inactive) and 0.997 (inactive) and 0.936 (inactive)
same,fold change,[1]; [15],1.51 and 0.827 and 1.56
same,cell count,[1]; [16],10700 and 9240 and 9830
same,cell count,[1]; [17],10600 and 9270 and 10500
same,outcome,[2],inactive
same,z-score,[6]; [18],0.469 (inactive)
same,z-score,[6]; [19],0.62
same,z-score,[5],0.65 (inactive) and 0.075 (inactive) and 0.505 (inactive)
CCn1cc(C(=O)O)c(=O)c2cc3c(cc21)OCO3,fold change,[1]; [14],1.06 (inactive) and 0.943 (inactive) and 0.852 (inactive)
same,fold change,[1]; [15],0.823 and 1.43 and 2.84
same,cell count,[1]; [16],10300 and 9150 and 11200
same,cell count,[1]; [17],9710 and 9700 and 13200
same,outcome,[2],inactive
same,z-score,[6]; [18],0.663 (inactive)
same,z-score,[6]; [19],0.252
same,remaining NAD,[3],10 nM (inactive)
same,luciferase signal,[4],88 AU (inactive)
same,z-score,[5],0.245 (inactive)
same,inhibition,"[7]; at 0.5 µM, stronger effect = higher value",-36.8% (inactive)
same,inhibition,"[7]; measured here: combination with BGB IC20, at 0.005 µM",-15.7%
same,inhibition,"[7]; measured here: combination with BGB IC40, at 0.005 µM",-20.3%
same,inhibition,[7]; [20],-2.68%
same,inhibition,"[7]; measured here: combination with cisplatin, at 0.5 µM, stronger effect = higher value",-50%
same,inhibition,"[7]; measured here: combination with cisplatin, at 5 µM, stronger effect = higher value",-47.2%
same,inhibition,"[8]; BGB combo, at 5 µM",-6.85%
same,inhibition,[8]; at 0.5 µM,11.7% (inactive)
same,inhibition,"[8]; cisplatin combo, at 5 µM",-11.4%
same,inhibition,"[8]; measured here: with BGB IC20 combination, at 0.5 µM",31.7%
same,inhibition,"[8]; measured here: with cisplatin IC20 combination, at 0.5 µM",-3.7%
same,inhibition,"[8]; single agent, at 5 µM",13.3%
same,inhibition,"[9]; BGB IC20 combo, at 0.005 µM",-17.2%
same,inhibition,"[9]; BGB IC40 combo, at 0.005 µM",7.28%
same,inhibition,"[9]; BGB IC40 combo, at 0.05 µM",6.59%
same,inhibition,[9]; at 0.5 µM,-11.6% (inactive)
same,inhibition,"[9]; cisplatin combo, at 0.05 µM",6.59%
same,inhibition,"[9]; cisplatin combo, at 0.5 µM",-23.1%
same,inhibition,"[9]; cisplatin combo, at 5 µM",6.27%
same,inhibition,"[9]; measured here: 5 uM single agent, at 5 µM",-34.2%
same,inhibition,[10]; at 0.5 µM,0.84% (inactive)
same,inhibition,[10]; [20],-15.9%
same,inhibition,"[10]; measured here: combination with cisplatin, at 0.5 µM",-7.75%
same,inhibition,"[10]; measured here: combination with cisplatin, at 5 µM",-5.64%
same,inhibition,[11]; at 0.5 µM,-2.07% (inactive)
same,inhibition,"[11]; measured here: with BGB IC20, at 0.5 µM",-19.1%
same,inhibition,"[11]; measured here: with BGB IC20, at 5 µM",-10.5%
same,inhibition,"[11]; measured here: with cisplatin IC20, at 0.5 µM",12%
same,inhibition,"[11]; measured here: with cisplatin IC20, at 5 µM",2.66%
same,inhibition,"[11]; single agent, at 5 µM",-16.7%
same,inhibition,[12]; at 0.5 µM,-34.7% (inactive)
same,inhibition,"[12]; measured here: combination with BGB at IC20, at 0.5 µM",-42.4%
same,inhibition,"[12]; measured here: combination with cisplatin at IC20, at 0.5 µM",-29.3%
same,inhibition,[13]; at 0.5 µM,1.11% (inactive)
same,inhibition,"[13]; measured here: combo with BGB at IC20, at 0.5 µM",-0.045%
same,inhibition,"[13]; measured here: combo with cisplatin at IC20, at 0.5 µM",-3.84%
NS(=O)(=O)c1cc2c(cc1Cl)NC(C1CC3C=CC1C3)NS2(=O)=O (centres undefined),fold change,[1]; [14],0.998 (inactive) and 0.957 (inactive) and 0.847 (inactive)
same,fold change,[1]; [15],1.34 and 0.752 and 2.93
same,cell count,[1]; [16],9070 and 9210 and 11400
same,cell count,[1]; [17],9090 and 9620 and 13400
same,outcome,[2],inactive
same,luciferase signal,[4],84 AU (inactive)
same,z-score,[5],0.71 (inactive) and 0.55 (inactive)
Cc1cc(NC(=O)C2=C(O)c3ccccc3S(=O)(=O)N2C)no1,fold change,[1]; [14],0.901 (inactive) and 0.859 (inactive)
same,fold change,[1]; [15],1.1 and 2.9
same,cell count,[1]; [16],8700 and 11400
same,cell count,[1]; [17],9660 and 13300
same,z-score,[6]; [18],0.335 (inactive)
same,z-score,[6]; [19],0.203
same,remaining NAD,[3],10 nM (inactive)
same,luciferase signal,[4],72 AU (inactive)
CCN(CC)Cc1cc(Nc2ccnc3cc(Cl)ccc23)ccc1O,fold change,[1]; [14],0.891 (inactive)
same,fold change,[1]; [15],1.28
same,cell count,[1]; [16],7140
same,cell count,[1]; [17],8010
same,z-score,[6]; [18],0.684 (inactive)
same,z-score,[6]; [19],0.737
same,remaining NAD,[3],10 nM (inactive)
same,luciferase signal,[4],60 AU (inactive)
CC(N)CCCC(C)(C)O (centres undefined),fold change,[1]; [14],0.926 (inactive)
same,fold change,[1]; [15],1.29
same,cell count,[1]; [16],8630
same,cell count,[1]; [17],9320
same,z-score,[6]; [18],0.045 (inactive)
same,z-score,[6]; [19],0.396
same,remaining NAD,[3],10 nM (inactive)
same,luciferase signal,[4],160 AU (inactive)
COc1cccc(OC)c1C(=O)N[C@@H]1C(=O)N2[C@@H]1SC(C)(C)[C@@H]2C(=O)O,fold change,[1]; [14],0.949 (inactive)
same,fold change,[1]; [15],0.959
same,cell count,[1]; [16],11700
same,cell count,[1]; [17],12400
same,z-score,[6]; [18],-0.625 (inactive)
same,z-score,[6]; [19],-0.275
same,remaining NAD,[3],10 nM (inactive)
same,luciferase signal,[4],32 AU (inactive)
NC(=O)N/N=C/c1ccc([N+](=O)[O-])o1,fold change,[1]; [14],0.848 (inactive) and 0.979 (inactive)
same,fold change,[1]; [15],1.31 and 0.64
same,cell count,[1]; [16],7760 and 9710
same,cell count,[1]; [17],9150 and 9920
same,z-score,[6]; [18],-0.906 (inactive)
same,z-score,[6]; [19],-1.1
same,remaining NAD,[3],10 nM (inactive)
same,luciferase signal,[4],36 AU (inactive)
OC(CCN1CCCCC1)(c1ccccc1)c1ccccc1,fold change,[1]; [14],0.941 (inactive)
same,fold change,[1]; [15],1.61
same,cell count,[1]; [16],9230
same,cell count,[1]; [17],9810
same,z-score,[6]; [18],-1.04 (inactive)
same,z-score,[6]; [19],-0.829
same,remaining NAD,[3],10 nM (inactive)
same,luciferase signal,[4],36 AU (inactive)
O=C(OCC(O)CO)c1ccccc1Nc1ccnc2cc(Cl)ccc12 (centres undefined),fold change,[1]; [14],0.91 (inactive)
same,fold change,[1]; [15],1.28
same,cell count,[1]; [16],8940
same,cell count,[1]; [17],9820
same,z-score,[6]; [18],1.77 (inactive)
same,z-score,[6]; [19],0.884
same,remaining NAD,[3],10 nM (inactive)
same,luciferase signal,[4],176 AU (active)
CN1CCC(OC(c2ccccc2)c2ccccc2)CC1,fold change,[1]; [14],0.843 (inactive) and 0.871 (inactive)
same,fold change,[1]; [15],1.44 and 0.876
same,cell count,[1]; [16],8640 and 11300
same,cell count,[1]; [17],10200 and 13000
same,z-score,[6]; [18],0.35 (inactive)
same,z-score,[6]; [19],0.809
same,remaining NAD,[3],10 nM (inactive)
same,luciferase signal,[4],32 AU (inactive)
CCCCC(CC)CN=C(N)NC(N)=NCCCCCCN=C(N)NC(N)=NCC(CC)CCCC (centres undefined),fold change,[1]; [14],0.778 (inactive)
same,fold change,[1]; [15],1.43
same,cell count,[1]; [16],389
same,cell count,[1]; [17],500
same,z-score,[6]; [18],-2.81
same,z-score,[6]; [19],8.3
same,remaining NAD,[3],10 nM (inactive)
same,luciferase signal,[4],88 AU (inactive)
